Laboratory results published in PubChem BioAssay AID463173 (ICCB-Longwood Screening Facility, Harvard Medical School, 2010).
Screen size: about 52,000 compounds; about 4,300 (8.3%) were called active. The full list was thinned out, with actives kept by preference. Unmarked numbers belong to inactive results. Cut-off read from the data, not from the text of the source: active = survival mostly below about 52% (no sharp cut-off); inactive = mostly above about 56%.

Test system: DeltatarO mutant
Assay: S. aureus survival, RN4220 and DeltatarO strains – OD600, teichoic acid synthesis inhibitors, primary screen (AID 463173)
Details: S. aureus RN4220 wild type/DeltatarO growth, OD600, 18 h, stronger effect = lower value, screened at 18.75 µg/mL (by protocol)

SMILES | survival
Cc1ccccc1N1CCN(S(=O)(=O)c2ccccc2)CC1 | 28% (active)
Cn1nnc2c(N3CCN(c4ccc(F)cc4)CC3)ncnc21 | 99%
Cc1ccc(N2C(=O)[C@@H]3CSC(c4ccc(Cl)cc4)N3C2=O)cc1 (some centres undefined) | 69%
C=CCn1c(C#N)c(N)sc1=N | 96%
COc1cc(OC)c(OC)cc1CN1CCc2nc(N3CCN(c4ccccc4F)CC3)ncc2C1 | 72%
CCCn1c(=NC(=O)c2c(-c3c(F)cccc3Cl)noc2C)c(C(=O)OCC)cc2c(=O)n3ccccc3nc21 | 164%
COc1cccc(N2CCN(c3nc4ccc(C(=O)c5ccccc5)cc4n4c(C)nnc34)CC2)c1 | 102%
COc1ccc2c(c1)c1c(c(=O)n(Cc3ccccc3)c(=O)n1Cc1cccc(Cl)c1)n2C | 82%
O=C(NCCc1ccc(Cl)cc1)c1ccc2c(c1)N(Cc1c(F)cccc1Cl)C(=O)CS2 | 44% (active)
CC(C)c1ccc(S(=O)(=O)NCc2nc3cccnc3n2Cc2ccc(F)cc2)cc1 | 88%
Cc1c(C(=O)Nc2ccccc2F)sc2ncnc(N(C)C3CCCCC3)c12 | 37% (active)
Nc1nc(SCC(=O)N(CCO)CCO)nc2sc3c(c12)CCCC3 | 110%
Cc1ccc(OCCSc2nc3ccccc3n2CC(=O)N2CCCCC2)c(C)c1 | 51%
Cc1ccc(-c2cc(C(F)(F)F)n3nc(C(=O)Nc4ccc(Cl)cc4Cl)cc3n2)cc1 | 81%
Fc1ccccc1OCc1nc(-c2ccc(-n3cccc3)cc2)no1 | 75%
CC(C)Oc1ccc(CNS(=O)(=O)c2csc(C(N)=O)c2)cc1 | 101%
CC(C)c1ccc2occ(CC(=O)N(Cc3ccc(F)cc3)C3CCS(=O)(=O)C3)c2c1 (centres undefined) | 61%
Cc1ccc(NC(=O)Cn2nc(Cc3ccncc3)c3ccccc3c2=O)c(Cl)c1 | 66%
COc1cccc(CN(Cc2ccco2)c2cnc(S(C)(=O)=O)nc2C(=O)Nc2cccc(Cl)c2C)c1 | 47% (active)
Cc1ccc(-n2ncc3c(N4CCCCCC4)ncnc32)cc1C | 86%
COc1ccc(CCNC(=O)C(C)n2nc(C)c3sc4ccccc4c3c2=O)c(OC)c1 (centres undefined) | 58%
Cc1ccc(CNC(=O)c2cc(=O)c3cc(C)cc(C)c3o2)cc1 | 102%
Cc1ccc(NC(=O)CSc2nc3n[nH]c(C)c3c(=N)n2-c2cccc(C)c2)cc1 | -5% (active)

SMILES | survival
COc1cccc(C(=O)NC(=S)NCc2ccco2)c1 | 93%
COc1ccc(OC)c(NC(=O)Cn2c(=O)c3cccn3c3ccccc32)c1 | 41% (active)
O=C(CSc1cn(CC(=O)N2CCCCC2)c2ccccc12)NCc1ccccc1 | 87%
Cc1ccc(S(=O)(=O)NC2(C(F)(F)F)C(=O)Nc3c2c(=O)[nH]c(=O)n3-c2ccccc2)cc1 (centres undefined) | 89%
CC(=O)N1CCC2(CC1)OC(=O)C(C)=C2C(=O)NCc1ccc(Cl)cc1 | 58%
O=C1CC(c2ccccc2)Sc2nc3ccccc3n21 (centres undefined) | 66%
O=C(NCc1ccccc1)C(=O)Nc1ccc2nc3n(c(=O)c2c1)CCCCC3 | 88%
CCC(C)NC(=O)C1CCN(S(=O)(=O)c2ccc3c(c2)CCCN3C(C)=O)CC1 (centres undefined) | 67%
CCC(C)NC(=O)CSc1nc2cc3c(cc2c(=O)n1CCCCCC(=O)NCc1ccc(OC)cc1)OCO3 (centres undefined) | 76%
Nc1n[nH]c2nc(C(F)(F)F)cc(=O)n12 | 62%
Cc1ccc(S(=O)(=O)N2CC=C(c3ccc(F)cc3)CC2)cc1 | 87%
Cc1ccc(C)c(N2CCN(C(=O)Cn3cnc4sc(C)c(S(=O)(=O)N5CCN(c6ncccn6)CC5)c4c3=O)CC2)c1 | 67%
Cc1ccc2occ(CC(=O)N(Cc3ccc(N(C)C)cc3)C3CCS(=O)(=O)C3)c2c1 (centres undefined) | 74%
Cc1ccc(C(=O)NC2(C(F)(F)F)C(=O)Nc3c2c(=O)[nH]c(=O)n3CCc2ccccc2)cc1 (centres undefined) | 74%
CN(C)S(=O)(=O)c1ccc2c(c1)nnn2CCNC(=O)Nc1ccc(Br)cc1 | 83%
O=S(=O)(NCCS(=O)(=O)N1CCN(c2ccccc2)CC1)c1ccc(Br)cc1 | 91%
C=CCSc1nc2sc3c(c2c(=O)n1CC=C)CCCC3 | 98%
CC1=C(C(=O)Nc2cccc(C(F)(F)F)c2)C(c2ccccc2)n2ncnc2N1 (centres undefined) | 103%
Cc1ccc(-n2ncc(C(=O)NC3CCCC3)c2C2CCN(C(=O)OC(C)(C)C)CC2)c(C)c1 | 70%
CC(=O)NCCNC(=O)c1ccc2c(=O)n(CCc3ccccc3)c(=O)[nH]c2c1 | 83%
CCCn1ccc2c(OCC(=O)Nc3ccccc3OCC)cccc2c1=O | 102%
Cc1ccc(-n2c(=O)c3sccc3n(Cc3cc(=O)n4ccccc4n3)c2=O)cc1 | 63% (active)
O=c1cc(-c2ccc(F)cc2)nc(SCc2nc(-c3cccc(C(F)(F)F)c3)no2)[nH]1 | 99%

SMILES | survival
COc1ccc(NC(=O)CSc2cc(-c3ccccc3)nc(C)n2)cc1 | 94%
Cc1ccc(S(=O)(=O)Nc2nc3n(n2)C(c2ccc(Cl)cc2)C=C(c2ccccc2)N3)cc1 (centres undefined) | 2% (active)
CCCc1cc(N2CCN(c3cccc(C)c3C)CC2)n2cnnc2n1 | 52%
COc1cccc(-c2cc(C(=O)NCCc3ccc(OC)c(OC)c3)no2)c1 | 173%
COc1c(Cl)cc(C(=O)Nc2cccc(-c3nc4ccccc4[nH]3)c2)cc1Cl | 15% (active)
CSc1nnc(COc2ccc(Br)cc2)n1Cc1ccccc1 | 97%
O=C(CCC1N=C2c3ccccc3N=C(SCC(=O)Nc3ccccc3F)N2C1=O)NCc1cccs1 (centres undefined) | 96%
CCOC(=O)c1c(-c2ccc(C)cc2)csc1NC(=O)c1cc(-c2ccc(OC)cc2)on1 | 49%
CCC1CCc2c(sc(NC(=O)C3c4ccccc4Oc4ccccc43)c2C(=O)OC)C1 (centres undefined) | 72%
O=C(c1ccc(Cl)cc1)N1CCN(CCc2ccncc2)CC1 | 103%
Cc1ccc(NS(=O)(=O)c2ccc3c(c2)[C@H]2C=CC[C@H]2[C@@H](c2ccc(F)cc2)N3)cc1C | 58%
COc1ccc(NC(=O)Cn2c(=O)n(CCc3ccccc3)c(=O)c3sc4ccccc4c32)cc1 | 76%
CCc1ccc(-n2nc(CO)c(C(=O)NCc3cccnc3)n2)cc1 | 51%
Cc1cc(F)ccc1NC(=O)c1c(C)oc2c1C1=NCCN1C=N2 | 102%
O=C(Nc1cccc(Cl)c1)c1cc(-c2ccc3c(c2)OCCO3)on1 | 103%
O=C(NC1CCCCC1)C(Cc1ccccc1)N1C(=O)C2C3C=CC(C3)C2C1=O (centres undefined) | 92%
CC(C)CCOc1ccc(Cn2c(=O)oc3ccccc32)cc1 | 127%
COc1ccc(-c2nc(CN3CCC(C(=O)NCCCN4CCN(c5ccccc5F)CC4)CC3)c(C)o2)cc1OC | 70%
CCc1ccc(Cn2c(CNS(=O)(=O)c3ccc([N+](=O)[O-])cc3)nc3cccnc32)cc1 | 8% (active)
COc1ccc(CNCCC(c2ccc(C)cc2)c2ccco2)cc1 (centres undefined) | 64%
CCOc1ccc2c(c1)c(=O)c(C(=O)c1ccccc1)cn2Cc1ccccc1 | 87%
CCOc1ccc(-c2nc(SCC(=O)c3ccccc3)n[nH]2)cc1 | 179%
O=C(CCn1c(=O)c2sccc2n(Cc2cccc(F)c2)c1=O)NCc1ccc2c(c1)OCO2 | 97%

SMILES | survival
CCCSc1ncc(Cl)c(C(=O)Nc2sc3c(c2C(=O)NCC)CCCC3)n1 | 45% (active)
Cc1ccc(C)c(CSc2nc3ccncc3n2Cc2nc(-c3ccccc3Cl)oc2C)c1 | 71%
CCOC(=O)C1(C)C=C(Nc2ccc(C(N)=O)cc2)C(=O)N1c1ccccc1 (centres undefined) | 68%
Cc1ccc(C(=O)c2oc3ccccc3c2NC(=O)COc2ccc(C(C)C)cc2)cc1 | 73%
CCc1ccc2nc(N3CCN(C(=O)c4ccco4)CC3)sc2c1 | 86%
COc1ccc(-n2c(-c3ccccc3F)nc3c(cnn3-c3ccc(C)cc3)c2=O)cc1 | 80%
COc1ccc(OC)c(NC(=O)c2cc3cccc(OC)c3oc2=O)c1 | 77%
Cc1ccc2c(c1)C(=O)C(=O)N2Cc1ccc(OC(C)C)cc1 | 120%
CCN(C(=O)c1cc2c(s1)-c1ccccc1OC2)c1cccc(C(F)(F)F)c1 | -1% (active)
O=C(Nc1cccc(Cl)c1Cl)c1ccc2c(c1)N(Cc1cccc(Cl)c1)C(=O)c1ccccc1S2(=O)=O | 108%
COc1ccc(N2CCN(C(=O)CS(=O)(=O)c3cccc4nsnc34)CC2)cc1 | 107%
CCOC(=O)CSc1nc2sc3c(c2c(=O)n1-c1ccccc1)CC(C(C)C)OC3 (centres undefined) | 96%
COc1ccc(CNc2nc(-c3ccccc3)nn2C(=O)c2ccccc2OC)cc1 | 102%
CCCCNC(=O)CSC1=Nc2ccccc2C2=NC(CCC(=O)NCc3ccccc3OC)C(=O)N12 (centres undefined) | 0% (active)
CCC(=O)Oc1c(Sc2ccc(Cl)cc2)c(C)nn1-c1ccccc1 | 13% (active)
O=C(COCc1cc(-c2ccc3c(c2)OCO3)on1)NCc1ccc(F)cc1 | 85%
COc1ccc(C(=O)NCC(c2ccc(N(C)C)cc2)N2CCc3ccccc32)cc1 (centres undefined) | 118%
Cc1csc2nc(-c3cccc(NC(=O)c4ccccc4F)c3)cn12 | 126%
CCN1C2OC(C3OC4C(O3)N(CC)S(=O)(=O)N4CC)OC2N(CC)S1(=O)=O (centres undefined) | 73%
CCOc1ccc(NC2SC(=O)N(Cc3ccccc3)C2=O)cc1 (centres undefined) | 42% (active)
